Cycloheximide cs: affects cycloheximide protein synthesis inhibition readout, counter-screen; cell reporter, cycloheximide protein synthesis inhibition counterscreen; max response, %; actives 12% (n = 300,000); AID 2314; in the data active means max response mostly above about 13%, no sharp cut-off; inactive means mostly below about 14%; further: read at 38.3 µM for the half of the compounds with a filed dose; 0% is about no effect
Pf growth 96h: P. falciparum growth inhibition at 96 hours | actives 6.9% (n = 320,000) | AID 504834 | P. falciparum luciferase reporter growth, 96 h | Potency, µM (top dose mostly 28.7 µM), without a hit: at the highest dose activity change, negative = inhibition, actives largely listed as inhibitors; further: potency means the concentration at half of the fitted maximal effect; on the % scale 0 is the no-effect control and ±100 the full control effect
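Delayed-death screen, second-generation endpoint: infected erythrocytes, 2% hematocrit, 0.05% parasitemia final; 96 hours at 37 C, 5% CO2; luciferase detection reagent; luminescence decrease equals reduced growth.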
Pf growth 48h: P. falciparum growth inhibition at 48 hours (one generation). Potency, µM (titrated, usually from 28.7 µM), for the others: top-dose activity change, negative = inhibition, usual class: inhibitors. actives 5.9% (n = 310,000). P. falciparum luciferase growth in erythrocytes, 48 h; further: potency means the concentration at half of the fitted maximal effect; on the % scale 0 is the no-effect control and ±100 the full control effect
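Cell-based growth assay: transgenic P. falciparum expressing firefly luciferase, cultured in red cells within RPMI 1640 containing 0.5% w/v Albumax, 24 mM bicarbonate and gentamycin. A drop in luciferase activity indicates inhibition.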
NS1 function inh: inhibitors of influenza NS1 protein function | Potency, µM (doses to about 46.1 µM), for the others: at the highest dose activity, positive = more growth | actives 0.4% (n = 270,000); calls by dose curve; further: potency means the concentration at half of the fitted maximal effect; actives are rising curves; nearly all actives have a fitted effect of over 50% in size
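Compounds were scored for reversing the slow growth caused by influenza A NS1 in S. cerevisiae, measured by optical density at 600 nm. Assay medium contained 2% galactose at pH 6.0; NS1-free yeast of the same strain were the positive control.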
Shiga toxin inh: inhibitors of Shiga toxin in Vero cells; inhibition, % at 38.7 µM; Vero cells, Shiga toxin protein synthesis inhibition reporter; actives 9.2% (n = 290,000); in the data active means inhibition mostly above about 28%, no sharp cut-off; inactive means mostly below about 43%; further: 0% is about no effect
Sm TGR inh: S. mansoni TGR enzyme inhibition. Q962Y6. purified TGR, DTNB reduction, TNB absorbance 405 nm. Potency, µM (top dose mostly 114 µM), inactives show top-dose activity change, negative = inhibition, usual class: inhibitors. actives 3% (n = 360,000); further: potency means the concentration at half of the fitted maximal effect; on the % scale 0 is the no-effect control and ±100 the full control effect; nearly all actives have a fitted effect of over 60% in size
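Kinetic colorimetric format: TGR-catalysed, NADPH-driven DTNB reduction monitored via TNB absorbance. Enzyme dispensed at 20 nM; compound exposure 15 min at room temperature before reaction start.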
The depositor's hits bear a star; [ ] = another dose, or the depositor's remark. This is a sample that favours compounds with a hit; in the whole collection about 21% have one here. Unless noted, the call rests on the fitted dose curve; in most records, active means well fitted curve in the direction sought with a large enough effect; inconclusive means small, poorly fitted or top-dose-only effect, or another doubt; inactive means no such curve, though single readings can be large; an effect the other way counts as inactive or inconclusive.

Results for O=[N+]([O-])c1cc(S(=O)(=O)NC2=NCCCCC2)ccc1NCC1CCCCC1 ?
Cycloheximide cs: 11; Pf growth 96h: inconclusive; Pf growth 48h: -18%; Shiga toxin inh: -12; Sm TGR inh: 7%

What do the screens show for `COC(=O)c1ccc(COc2cc(C)ccc2C)o1`?
Cycloheximide cs: 46*; Pf growth 96h: 6%; Pf growth 48h: 31%; NS1 function inh: -7%; Shiga toxin inh: 91*; Sm TGR inh: -12%

Results for CC(C)C[C@H](NC(=O)c1[nH]cnc1C(=O)Nc1ccc(CNC(=O)OC(C)(C)C)cc1)C(=O)OC(C)(C)C ?
Cycloheximide cs: -1; Pf growth 96h: 6.6µM*; Pf growth 48h: 8.3µM*; NS1 function inh: inconclusive; Shiga toxin inh: -5; Sm TGR inh: 40%

How did Cc1cc(C)cc(OC(C)C(=O)Nc2c(C(=O)c3ccccc3)oc3ccccc23)c1 (stereo not given) do in these assays?
Sm TGR inh: -3%

Results for COC(=O)Cn1cnc2ccccc2c1=O ?
Cycloheximide cs: 4; NS1 function inh: 4%; Shiga toxin inh: -15; Sm TGR inh: 0%

How did CCOc1cc(NC(=S)NCC2CCCO2)c(OCC)cc1NC(=O)c1ccccc1 (stereo not given) do in these assays?
Cycloheximide cs: -3; Pf growth 96h: inconclusive; Pf growth 48h: inconclusive; NS1 function inh: 10%; Shiga toxin inh: 8; Sm TGR inh: -12%

How did Cc1cccc(NC(=O)c2ccc(-n3c(C)nnc3C)cc2)c1 do in these assays?
Sm TGR inh: 10%

Results for CC(C)(C)c1ccc2c(c1)OC(C(=O)N/N=C\c1ccc(-c3cccc(C(=O)O)c3)o1)CO2 (stereo not given) ?
Cycloheximide cs: 70*; Pf growth 96h: 40%; Pf growth 48h: 26%; NS1 function inh: -10%; Shiga toxin inh: 148*; Sm TGR inh: -16%

What do the screens show for `COc1ccc(-c2c(C)n([O-])c3c([n+]2=O)CCCCC3)cc1OC`?
Cycloheximide cs: -9; Pf growth 96h: 6%; Pf growth 48h: -40%[1.15 µM]; NS1 function inh: 4%; Shiga toxin inh: -16; Sm TGR inh: 6%

How did O=C1CC(c2ccc(O)cc2)Oc2cc(O)cc(O)c21 (stereo not given) do in these assays?
Cycloheximide cs: 14*; Pf growth 96h: 26%; Pf growth 48h: 34%; NS1 function inh: -5%; Shiga toxin inh: 36; Sm TGR inh: -14%

Results for N=c1c(C(=O)NCCN2CCOCC2)cc2c(=O)n3ccccc3nc2n1Cc1ccc(F)cc1 ?
Cycloheximide cs: 7; Pf growth 96h: 10µM*; Pf growth 48h: 9.3µM*; NS1 function inh: 4%; Shiga toxin inh: -3; Sm TGR inh: -14%

How did O=C(NCCc1ccccc1)c1ccc(Cl)c(S(=O)(=O)N2CCOCC2)c1 do in these assays?
Cycloheximide cs: 24*; Pf growth 96h: 10µM*; Pf growth 48h: inconclusive; NS1 function inh: 12%; Shiga toxin inh: 31; Sm TGR inh: -21%

Results for O=c1[nH]c2ccc(S(=O)(=O)N3CCN(S(=O)(=O)c4c(F)cccc4F)CC3)cc2[nH]c1=O ?
Cycloheximide cs: -3; Shiga toxin inh: -2

How did Cc1ccc(/C=N\NC(=O)c2csnn2)cc1 do in these assays?
Cycloheximide cs: 30*; Pf growth 96h: 30%; Pf growth 48h: 103%; NS1 function inh: 5%; Shiga toxin inh: 98*; Sm TGR inh: -22%

Results for O=C(Nc1cccc([N+](=O)[O-])c1)Nc1cnccn1 ?
Cycloheximide cs: -3; Pf growth 96h: inconclusive; Pf growth 48h: 2%; NS1 function inh: 2%; Shiga toxin inh: -1; Sm TGR inh: 15%

Results for COc1ccccc1CNC(=O)CN(c1ccc(C)cc1)S(=O)(=O)c1c(C)nn(C)c1C ?
Cycloheximide cs: 5; Pf growth 96h: 4.1µM*; Pf growth 48h: inconclusive; NS1 function inh: -10%; Shiga toxin inh: 15; Sm TGR inh: -17%

What do the screens show for `CC1(C)COC(/C=C/c2ccc([N+](=O)[O-])cc2)=N1`?
Cycloheximide cs: 56*; Pf growth 96h: -10%; Pf growth 48h: inconclusive; NS1 function inh: -32%; Shiga toxin inh: 84*; Sm TGR inh: -18%

How did Cc1ccc(-c2ccc(SCC(=O)Nc3cc(C)on3)nn2)cc1 do in these assays?
Cycloheximide cs: 6; Pf growth 96h: 0%; Pf growth 48h: 38%; Shiga toxin inh: 13; Sm TGR inh: -5%

What do the screens show for `Cc1cc(NC(=O)c2ccc3c(c2)OCCO3)ccc1NC(=O)c1ccco1`?
Cycloheximide cs: 12; Pf growth 96h: -17%; Pf growth 48h: 7%; NS1 function inh: -9%; Shiga toxin inh: -10

Results for O=C(C(=O)N1CCCC1CO)N1CCCC1CO (stereo not given) ?
Cycloheximide cs: -4; Pf growth 96h: -8%; Pf growth 48h: 0%; NS1 function inh: 6%; Shiga toxin inh: -9; Sm TGR inh: 0%

Results for CCOc1cc2[nH]c(=S)n(CCCN3CCOCC3)c(=O)c2cc1OCC ?
Cycloheximide cs: -4; Pf growth 96h: inconclusive; Pf growth 48h: inconclusive; NS1 function inh: 2%; Shiga toxin inh: -13; Sm TGR inh: 1%

What do the screens show for `COc1ccc(CC2(CO)CCN(CC3=Cc4cc(Cl)ccc4OC3)CC2)cc1`?
Cycloheximide cs: -4; Pf growth 96h: 25%; Pf growth 48h: 0%; NS1 function inh: -7%; Shiga toxin inh: -7; Sm TGR inh: 4%

What do the screens show for `Oc1c(C=C2N=c3ccccc3=N2)sc(=S)n1C1CCCC1`?
Cycloheximide cs: 19*; Pf growth 96h: inconclusive; Pf growth 48h: 17%; NS1 function inh: 13%; Shiga toxin inh: 25; Sm TGR inh: -8%

How did Cc1ccccc1NC(=O)C1CCN(C(=O)c2ccc(F)cc2)CC1 do in these assays?
Sm TGR inh: 1%

How did N#C/C(=C(\O)Cc1ccccc1)c1nc2ccccc2[nH]1 do in these assays?
Cycloheximide cs: 1; NS1 function inh: 6%; Shiga toxin inh: -4; Sm TGR inh: -6%

Results for Cc1ccc(C(=O)O/N=C(\N)c2cccc([N+](=O)[O-])c2)cc1 ?
Cycloheximide cs: 39*; Pf growth 96h: 142%; Pf growth 48h: 134%; NS1 function inh: -48%; Shiga toxin inh: 69*; Sm TGR inh: 0%

What do the screens show for `COC(=O)c1ccccc1NC(=S)NC(=O)COc1ccccc1`?
Cycloheximide cs: 13; Pf growth 96h: inconclusive; Pf growth 48h: 17%; NS1 function inh: 12%; Shiga toxin inh: 24; Sm TGR inh: 22µM*

Results for CN(C)S(=O)(=O)c1cccc(NC(=S)N/N=C/c2cc(Br)ccc2O)c1 ?
Cycloheximide cs: 14; Pf growth 96h: inconclusive; Pf growth 48h: 2.1µM*; NS1 function inh: -1%; Shiga toxin inh: 28; Sm TGR inh: -16%

Results for Cc1nc(Nc2ccc(S(N)(=O)=O)cc2)sc1C(=O)Nc1ccccc1 ?
Cycloheximide cs: -2; Pf growth 96h: -3%; Pf growth 48h: 16%; Shiga toxin inh: -9; Sm TGR inh: 8%

Results for CCC(=O)NCCc1nc2cc(NC(=O)c3ccccc3OC)ccc2n1C ?
Cycloheximide cs: 43*; Pf growth 48h: 47%; NS1 function inh: 0%; Shiga toxin inh: 25; Sm TGR inh: 0%

Results for COc1ccc(N2CC(C(=O)NC3CCSC3=O)CC2=O)cc1 (stereo not given) ?
Cycloheximide cs: -3; Pf growth 96h: 9%; Pf growth 48h: -18%; NS1 function inh: 7%; Shiga toxin inh: -5; Sm TGR inh: 2%

From PubChem
